# Bioassay records: PubChem BioAssay, several laboratories
# An excerpt weighted towards active compounds, which were near 2.4% of everything screened.
# APOBEC3A inh: blocks human APOBEC3A ssDNA deamination | P31941 | recombinant A3A, FAM/TAMRA ssDNA deamination fluorescence | inhibition, % at 20 µM | actives 0.41% (n = 330,000);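 active means at least 40% inhibition at 20 µM here, with at most 30% in a related deaminase screen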
# Target sequence (P31941 whole entry, looked up): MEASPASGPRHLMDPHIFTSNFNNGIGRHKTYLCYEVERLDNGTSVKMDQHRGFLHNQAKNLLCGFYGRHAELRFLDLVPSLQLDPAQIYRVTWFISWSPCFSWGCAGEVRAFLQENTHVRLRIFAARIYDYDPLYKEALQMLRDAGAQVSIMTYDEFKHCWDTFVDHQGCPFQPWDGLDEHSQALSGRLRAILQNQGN
# CendR NRP1 mod: NRP-1/CendR interaction modulation | O14786 | FAM-RPARPAR peptide binding to NRP-1, fluorescence polarization | actives 0.85% (n = 360,000) | inhibition, % at 25 µM;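 active means inhibition or corrected inhibition above about 18%, plus a signal ratio from 0.5 to 1.5, limit read from the data, passing the limit was not always enough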
# ADAM17 inh: inhibitors of human ADAM17 | P78536 | recombinant ADAM17, EDANS/DABCYL FRET peptide cleavage | inhibition, % at 6.95 µM | actives 0.83% (n = 370,000);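 active means inhibition above the mean of compounds lying between control limits plus 3 SD, set per campaign, cut at about 8.5% in these data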
# ADAM10 inh: ADAM10 inhibition, QFRET primary screen; O14672; recombinant ADAM10, EDANS/DABCYL FRET peptide cleavage, 3 h; inhibition, % at 7 µM; actives 0.62% (n = 370,000);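 active means inhibition above a per-campaign cutoff equal to the mean of compounds falling between control-based bounds plus 3 SD, cut at about 20% in these data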
# A3G deaminase: inhibitors of human APOBEC3G DNA deaminase; Q9HC16; recombinant A3G, ssDNA deamination FAM/TAMRA fluorescence; inhibition, % at 20 µM; actives 0.28% (n = 330,000); AID 493012;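 active means inhibition of at least 40% at 20 µM, with no more than 30% in the related APOBEC3A deaminase screen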
# Target sequence (Q9HC16 whole entry, looked up): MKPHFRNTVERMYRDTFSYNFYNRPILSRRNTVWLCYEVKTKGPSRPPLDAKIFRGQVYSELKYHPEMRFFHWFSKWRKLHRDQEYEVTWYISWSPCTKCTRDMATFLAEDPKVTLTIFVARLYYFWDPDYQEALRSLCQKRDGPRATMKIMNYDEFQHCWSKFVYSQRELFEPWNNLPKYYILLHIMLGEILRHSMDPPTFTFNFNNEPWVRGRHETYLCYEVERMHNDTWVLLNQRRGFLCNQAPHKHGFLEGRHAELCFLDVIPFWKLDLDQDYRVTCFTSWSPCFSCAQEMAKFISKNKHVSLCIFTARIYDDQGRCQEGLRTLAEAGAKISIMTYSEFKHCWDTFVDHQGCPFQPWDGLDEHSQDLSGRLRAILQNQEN
# ADAM10 confirm: confirmation of inhibitors of human ADAM10 | shares compounds with ADAM10 inh | ADAM10 QFRET peptide cleavage, EDANS fluorescence | inhibition, % at 6.95 µM | actives 1% (n = 2,100) | AID 743208;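 active means inhibition above about 20% chosen separately for each screening run, limit read from the data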
# ADAM17 ctr: inhibits human ADAM17 in ADAM10 exosite counter-screen; shares compounds with ADAM10 inh; ADAM17 QFRET peptide cleavage, EDANS fluorescence; inhibition, % at 6.95 µM; actives 0.5% (n = 2,100); AID 743214;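 active means mean triplicate inhibition above the solvent-only control wells' mean plus 3 SD, cut at about 12% in these data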
# A number is an active result; . = inactive; / = no result given.
SMILES,APOBEC3A inh,CendR NRP1 mod,ADAM17 inh,ADAM10 inh,A3G deaminase,ADAM10 confirm,ADAM17 ctr
COC(=O)[C@H](C)N(CCc1cn(Cc2ccccc2)nn1)S(=O)(=O)c1ccccc1Br,/,/,.,.,/,/,/
Oc1ccc(Cl)c(CN2CCN(c3ncc(Cc4ccccc4)cn3)CC2)c1,/,.,14.4,24.8,/,.,.
Cc1ccc(NS(=O)(=O)c2ccc(NC(=O)c3cccc(NC(=O)C(C)C)c3)cc2)cc1,.,.,.,23.5,.,.,.
COC(=O)[C@]12C[C@H](CC(=O)NCc3cccs3)C(=O)N(Cc3cccc4ccccc34)C1=C[C@H](C1CCCC1)O[C@@H]2C,/,/,.,21,/,.,.
O=C1NCCN1CCN1CCC(c2cn(-c3ccc(F)cc3)c3ccc(Cl)cc23)CC1,/,/,.,.,/,/,/
CSc1ccc(OC2CCCCC2NS(=O)(=O)c2ccc(Cl)cc2)cc1 (centres undefined),.,.,.,28.2,.,.,.
COc1ccccc1-c1cc(N)n(S(=O)(=O)c2cccc3nsnc23)n1,.,.,.,22.9,.,.,.
CC(C)CC(NS(=O)(=O)OCC(Cl)(Cl)Cl)c1ccccc1 (centres undefined),.,.,.,20.4,.,.,.
C=CCN(CC#Cc1ccccn1)Cc1ccc(OC)cc1OC,/,/,.,.,/,/,/
CCOC(=O)C1=CCN(S(=O)(=O)c2ccc(Br)cc2)C1c1cccc(F)c1 (centres undefined),/,/,.,.,/,/,/
COC(=O)C1=C(C)N(Cc2cccc(C(F)(F)F)c2)C(=NCc2ccc3c(c2)OCO3)NC1c1ccc(Cl)cc1 (centres undefined),/,/,.,.,/,/,/
FC(F)Oc1ccc(NC(=S)NCc2ccccc2)cc1Cl,.,.,.,.,.,/,/
COC(=O)c1cc2c(c3c4cc(OC)ccc4n(S(=O)(=O)c4cccc(C)c4)c13)C(=O)N(C)C2,/,/,.,.,/,/,/
CCN(c1ccccc1)S(=O)(=O)c1cc(C(=O)Nc2ccc(F)c(F)c2)ccc1F,.,.,.,26,.,.,.
COc1cccc(CNC(=O)[C@H]2CCCN2C(=O)[C@H]2CCCN2C(=O)c2cccc(OC)c2)c1,/,/,.,.,/,/,/
CCCCCN1CCCCC(NC(=O)c2ccccc2OC)C1=O (centres undefined),/,/,.,.,/,/,/
N=c1c2c(ccn1Cc1ccccc1)Oc1ccc3ccccc3c1C2c1ccccc1 (centres undefined),/,/,.,.,/,/,/
OC(c1ccc(F)cc1)c1nc(-c2cccc(C(F)(F)F)c2)cs1 (centres undefined),/,.,.,.,/,/,/
CN(C)S(=O)(=O)c1ccc(N2CCCC2)c(C(=O)Nc2ccccc2)c1,.,.,.,.,.,/,/
CC(C)Oc1ccc(CC(=O)NNC(=S)Nc2ccccc2)cc1,.,.,.,27.3,.,.,.
OC(CSc1c(Cl)cccc1Cl)CN1CCN(c2ccc(F)cc2)CC1 (centres undefined),.,.,11.4,20.9,.,.,.
Cc1n[nH]c(C)c1S(=O)(=O)NCCc1cccc(F)c1,/,/,.,.,/,/,/
COC(=O)[C@]12C[C@H](CC(=O)NCc3cccc4ccccc34)C(=O)N(CCc3ccc(OC)c(OC)c3)C1=C[C@H](C(C)(C)C)O[C@@H]2C,/,/,.,22,/,.,.
O=S(=O)(NC1CCCCC1NS(=O)(=O)c1ccc(F)cc1)c1ccc(F)cc1 (centres undefined),.,.,.,19.9,.,.,.
O=C1OCC/C1=C\c1ccccc1,.,.,.,.,.,/,/
SMILES,APOBEC3A inh,CendR NRP1 mod,ADAM17 inh,ADAM10 inh,A3G deaminase,ADAM10 confirm,ADAM17 ctr
CCc1ccc2c(CN3CCN(S(=O)(=O)c4cccs4)CC3)cc(=O)oc2c1,.,.,.,20.7,.,.,.
CCN(CC)S(=O)(=O)c1cccc(NC(=O)COC(=O)CCC(=O)c2cccs2)c1,.,.,/,/,.,/,/
CCCCCCCCN1C(=O)N(Cc2ccc(OC)cc2)S(=O)(=O)c2ccc(F)cc21,/,/,.,.,/,/,/
CCCCNC(=O)C[C@H]1C[C@@]2(C(=O)OC)C(=C[C@H](C3CCCC3)O[C@@H]2C)N(Cc2cccc3ccccc23)C1=O,/,/,.,24,/,.,.
O=C(O)c1cccc(NC(=S)N/N=C/c2ccccc2OCc2cccc(Br)c2)c1,/,.,.,.,/,/,/
O=C(Nc1ccc(Cl)cn1)c1ccc(COc2ccccc2Br)o1,.,.,.,.,.,/,/
COC(=O)[C@]12C[C@H](CC(=O)N3CCCCC3)C(=O)N(CCc3ccc(OC)c(OC)c3)C1=C[C@H](COCc1ccccc1)O[C@@H]2C,/,/,.,58,/,.,.
O=C1c2ccccc2/C(=C\c2ccc(O[C@@H]3CCCCO3)cc2)N1c1ccccc1,/,/,.,.,/,/,/
O=C(c1cc(-c2ccccc2)n[nH]1)N1CCc2c([nH]c3ccccc23)C1c1ccccn1 (centres undefined),.,.,.,27.1,.,.,.
O=C(COC(=O)c1cc([N+](=O)[O-])ccc1N1CCOCC1)c1ccccc1Cl,.,.,.,.,.,/,/
CCOc1ccc(NC(=S)NCCCN2CCN(c3ccc(OC)cc3)CC2)cc1,.,.,.,.,.,/,/
Cc1onc(-c2ccccc2)c1-c1nnc(COC(=O)c2ccc(O)cc2)o1,.,.,.,22,.,.,.
CN[C@H]1C[C@H]2c3[nH]c4c(-c5ccccc5)cccc4c3CCN2C[C@H]1[C@H](C)O,/,/,.,.,/,/,/
CC(C)(C)c1ccc(OCCC(=O)Nc2cccc(S(=O)(=O)N3CCCCC3)c2)cc1,.,.,.,24.0,.,.,.
CCc1ccc2c(CN3CCN(S(=O)(=O)c4ccccc4F)CC3)cc(=O)oc2c1,.,.,.,.,.,/,/
COC(=O)[C@]12C[C@H](CC(=O)N3CCCCC3)C(=O)N(Cc3cccc4ccccc34)C1=C[C@H](C1CCCC1)O[C@@H]2C,/,/,.,.,/,/,/
CCNC(=S)Nc1scc(-c2ccccc2)c1C(=O)OCC,.,.,.,26.3,.,.,.
COc1cccc(CC(=O)O[C@@H]2CCC[C@@]3(C(=O)N(Cc4ccccc4)c4ccccc43)[C@H]2NC(=O)CCc2ccccc2)c1,/,/,.,.,/,/,/
O=C(O)c1cccc(NC(=S)N/N=C/c2ccccc2OCc2ccc(Br)cc2)c1,.,.,.,23,.,.,.
Cc1cccc(OCC(=O)NNC(=O)c2cc3ccccc3oc2=O)c1,.,.,.,23,.,23,13
OC(c1ccccc1)(c1ccccc1)C1CCN(CCCNc2cccc(OC(F)(F)F)c2)CC1,/,/,.,.,/,/,/
Cc1sc2ncnc(N3CCC(C(=O)NNC(=O)COc4ccc(Cl)cc4)CC3)c2c1C,/,.,.,21,/,.,.
O=C(Nc1ccc(S(=O)(=O)NCCc2ccccc2)cc1)c1ccc(Br)o1,.,.,.,20.6,.,.,.
